Measurements published in the supplement of paper PMC3334620.
The full ranking holds about 33,000 sequences; the median of “E-score (-0.5 to 0.5)” is about -0.04, and the highest 2% start at about 0.36. This is one part of a sample in which the highest values are shown more often than they occur.

biological target: T1, Hmlalpha2 (UniProt P0CY09); assay: PBM E-score (8-mer binding enrichment) (E-score (-0.5 to 0.5)); higher = stronger / more preferred TF binding; conditions: protein concentration: 200 nM; construct: GST-full length
T1 sequence: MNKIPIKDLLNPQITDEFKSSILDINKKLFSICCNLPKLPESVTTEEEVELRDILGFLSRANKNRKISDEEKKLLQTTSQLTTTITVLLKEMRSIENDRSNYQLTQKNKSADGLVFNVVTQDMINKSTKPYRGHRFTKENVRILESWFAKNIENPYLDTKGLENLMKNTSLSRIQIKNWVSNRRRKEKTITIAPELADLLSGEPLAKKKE
How it was run: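 E-scores (a modified Wilcoxon-Mann-Whitney statistic) were assigned by the Universal PBM Analysis Suite to every ungapped eight-base word pooled with its reverse complement. The input came from universal all-10-mer Agilent arrays made double-stranded by primer extension and probed with GST-tagged yeast transcription factors at about 100-200 nM. Fluorescent anti-GST detected bound protein, and masliner normalised the scans.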

Row | Sequence | PBM E-score
1 | CATCAACA | 0.297
2 | AAGGTCCG | -0.108
3 | ATGTTGAA | 0.395
4 | ACGTGTAT | 0.402
5 | GTACATTA | 0.316
6 | AGAACACA | 0.268
7 | CTCATGTC | 0.295
8 | GAACATAA | 0.191
9 | AGAGTGCA | -0.0981
10 | CAATTACA | 0.445
11 | AGAATACC | 0.0773
12 | TGCAGCAA | -0.0391
13 | AGGAAGAC | -0.0908
14 | AGCTGGAC | -0.0393
15 | GCTTTACA | 0.405
16 | TATCTAAA | 0.141
17 | ACATGACC | 0.38
18 | AAACCACC | -0.166
19 | AACATGTC | 0.333
20 | ACTAACGG | -0.168
21 | GAGGTCTA | -0.0189
22 | GACACAGA | -0.00939
23 | CGCGTAAA | 0.454
24 | ACACGCAT | 0.388

Row | Sequence | PBM E-score
25 | ATCATGTA | 0.472
26 | GTGTACTA | 0.311
27 | CATGTCAC | 0.245
28 | TCTGTTAA | 0.331
29 | TAACTCGA | 0.277
30 | AGGTAATA | 0.139
31 | ACACACAG | 0.364
32 | GCACGACC | -0.188
33 | CACTACTA | 0.00081
34 | GACACGCA | 0.301
35 | GGAGGCTA | -0.325
36 | GCATGTTA | 0.464
37 | ATCTGTGG | -0.267
38 | AGTTTACC | 0.075
39 | GCAAAACA | 0.135
40 | ATGCGTAG | 0.214
41 | ATGTAGGA | 0.236
42 | GGCAGCCC | -0.418
43 | CTCCTCGC | -0.164
44 | GTTTAACA | 0.41
45 | CTAACATA | 0.273
46 | AAATCCGG | -0.18
47 | ACGGCCAC | -0.128
48 | GATTACCA | 0.087

Row | Sequence | PBM E-score
49 | ATGTTAAA | 0.473
50 | AACACAAT | 0.373
51 | ATACACAA | 0.42
52 | GTATTATA | 0.318
53 | GATGTAGC | -0.0783
54 | AGAGATAG | -0.0703
55 | CACAGAGA | 0.0962
56 | CGTTAAAA | 0.272
57 | GCGCGAAA | 0.189
58 | GTGATGTA | 0.382
59 | GAGACGGA | -0.095
60 | CAAATGTA | 0.35
61 | TCTGTAAA | 0.278
62 | GATGTTAA | 0.383
63 | CCCCGTCC | -0.382
64 | CTGCGTTA | 0.226
65 | ACCATGCA | 0.106
66 | ACAGCAGC | 0.0712
67 | CATGTTGC | 0.334
68 | TAGTAAAA | 0.306
69 | GGTCGACC | -0.0813
70 | AAGTACAA | 0.199
71 | GTCGCGTA | 0.414
72 | CCTAGGAA | -0.125

Row | Sequence | PBM E-score
73 | GGCGTATA | 0.106
74 | AGCATAGC | 0.0169
75 | CCTACACA | 0.266
76 | GTGGCCCA | -0.191
77 | GTGTTGGA | 0.224
78 | GGAATACA | 0.431
79 | AACCCGAT | 0.0593
80 | AATTTACT | 0.296
81 | GCACGCAC | -0.213
82 | AGTCGCGA | -0.0755
83 | CGCGCGTA | 0.283
84 | AGATTACC | 0.0994
85 | ATCACACA | 0.228
86 | GCTTGTAA | 0.411
87 | ATTGCCCC | -0.315
88 | CACACAGA | 0.221
89 | ACCGGTCT | -0.25
90 | GAATTGAC | 0.104
91 | GGTATGTA | 0.4
92 | GTAACACA | 0.324
93 | AAGTTAAT | 0.187
94 | AAAGAAAT | 0.175
95 | CGGAGGCC | -0.334
96 | TAAATACA | 0.434
